Assay outcomes: PubChem, National Center for Advancing Translational Sciences (NCATS)
Vif-A3G inh: blocks the Vif interaction with human APOBEC3G; Q9HC16; HeLa A3G-eYFP + Vif (tagged APOBEC3G with the HIV-1 protein that degrades it), YFP fluorescence, overnight; Potency, µM (titrated, usually from 46.1 µM), inactives show at the top dose activity, negative = active, most hits filed as inhibitors; 410,000 tested, 0.076% active; note: potency is the fitted concentration of half-maximal effect; % is set by controls: 0 for no effect and ±100 for the full control effect; nearly all actives have a fitted effect of over 60% in size
Target sequence (Q9HC16 whole entry, looked up): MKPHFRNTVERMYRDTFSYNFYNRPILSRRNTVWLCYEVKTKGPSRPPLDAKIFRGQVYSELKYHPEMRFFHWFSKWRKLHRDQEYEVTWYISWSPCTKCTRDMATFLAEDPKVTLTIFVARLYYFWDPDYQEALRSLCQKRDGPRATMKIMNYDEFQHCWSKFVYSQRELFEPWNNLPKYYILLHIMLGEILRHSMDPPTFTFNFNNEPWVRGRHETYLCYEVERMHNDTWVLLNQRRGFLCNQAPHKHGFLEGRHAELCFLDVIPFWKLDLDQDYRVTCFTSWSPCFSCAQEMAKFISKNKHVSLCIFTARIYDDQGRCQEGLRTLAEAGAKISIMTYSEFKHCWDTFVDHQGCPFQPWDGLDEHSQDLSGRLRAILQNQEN
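HeLa cells stably expressing Vif and C-terminally eYFP-tagged A3G, seeded overnight at 37 deg C, then exposed to compound by pintool overnight at 37 deg C. Rise in yellow fluorescence (Ex 488/Em 500-530, Acumen) marks blocked Vif-driven A3G degradation.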
PINK1 modulator: PINK1 expression modulation. 410,000 tested, 0.2% active. Potency, µM (top dose mostly 76.6 µM), inactives show at the top dose activation (PINK1 increase), most hits filed as activators. PINK1 immunofluorescence, high-content cytometry, 24 h; active = well fitted activation curve with a large enough effect; inconclusive = small, poorly fitted or top-dose-only effect; cell line not stated here; note: potency is the fitted concentration of half-maximal effect; % of control where 0% means no effect; nearly all actives have a fitted effect of over 65% in size
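Compound titrations (5 concentrations, 24 h) on a stable cell line; DMSO and CCCP controls. Endpoint: fixed-cell PINK1 immunofluorescence with mitochondrial, cell and nuclear markers, scanned by microplate cytometer.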
LDHA inh: inhibitors of human lactate dehydrogenase A; purified LDHA, NADH/diaphorase-resazurin fluorescence; active compounds read low; activity change, % (values are at about 110 or 230 µM); 480,000 tested, 0.15% active; in the data active = activity change below about -30%; inconclusive = mostly about -25% to -30%;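 note: plate controls were DMSO wells for no effect and wells without enzyme for full effect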
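LDH5 2 nM; NADH 0.06 mM, pyruvate 0.2 mM; 200 mM Tris pH 7.4, EDTA, Tween-20; 5 min RT. Detection: diaphorase 0.133 mg/mL + resazurin 37 µM, fluorescence ex540/em590 at 0 and 20 min; normalized to enzyme-free and DMSO wells.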
pAkt inh: Akt phosphorylation inhibition | 360,000 tested, 0.32% active | activity change, % for hits at 50 µM | Neuro2A IGF-stimulated pAkt S473 HTRF, 20 min; active compounds read low; in the data active = activity change below about -80%; inconclusive = mostly about -51% to -80%; note: % is set by controls: 0 for no effect and ±100 for the full control effect
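Single-point screen (50 µM final compound) in Neuro2A cells stimulated 20 min with 6 nM IGF at 37 deg C. After lysis, Ser473-phosphorylated Akt read by HTRF (ex 330 nm, em 615/665 nm) as the 665/615 ratio.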
Vif-A3F inh: inhibitors of Vif-A3F interaction. HeLa A3F-eYFP + Vif (tagged APOBEC3F with the HIV-1 protein that degrades it), YFP fluorescence increase. 390,000 tested, 0.2% active. Potency, µM (highest dose often 46.1 µM), for the others: top-dose activity, negative = active; note: potency is the fitted concentration of half-maximal effect; % of control where 0% means no effect; nearly all actives have a fitted effect of over 65% in size
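Fluorescence increase (Ex 488/Em 500-530) after overnight compound treatment at 37 deg C flags inhibition of Vif-driven A3F-eYFP loss in stable HeLa A3F-eYFP/Vif cells seeded overnight beforehand.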
Glioma ERSR ind: ER stress response induction in glioma; AID 602332; U87-MG GRP78 promoter luciferase reporter, 16 h; 420,000 tested, 0.02% active; Potency, µM, for inactives: top-dose activation, usual class: activators; note: potency is the fitted concentration of half-maximal effect; series mostly up to about 76 µM; % of control where 0% means no effect; nearly all actives have a fitted effect of over 35% in size
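Stably transfected U87-MG human glioma cells carrying a GRP78-based luminescent sensor were seeded at 1000 cells/well, pin-dosed with compounds and incubated 16 h. Luciferase reagent was then added, and end-point luminescence was read after 10 min at room temperature.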
The depositor's hits bear a star; [ ] = dose if it differs, or a comment. Sampled rows, rich in hits. Any-hit rate of the full collection: about 0.74%. Unless noted, calls come from the whole dose curve; as a rule, active = well fitted curve in the direction sought with a large enough effect; inconclusive = small, poorly fitted or top-dose-only effect, or another doubt; inactive = no such curve, though single readings can be large; an effect the other way counts as inactive or inconclusive.

`N#Cc1cn(CCOc2ccc(F)cc2)c2ccccc12` gave Vif-A3G inh -10.7%, PINK1 modulator 0.1%, LDHA inh -4.0, pAkt inh -116.7%*, Vif-A3F inh -11.3% and Glioma ERSR ind 4.4%.
For CN(C)S(=O)(=O)c1cccc(NC(=O)c2nc(-c3ccccc3)n(-c3ccccc3)n2)c1 the results were LDHA inh -15.3.
`CN(Cc1c(F)cccc1Cl)S(=O)(=O)c1ccc2c(c1)CCC2` gave LDHA inh -11.9.
Screening Cc1cnc2c3c(cc(Cl)c2c1)-c1ccccc1S(=O)(=O)N3 returned Vif-A3G inh inconclusive, PINK1 modulator 11.6%, LDHA inh 14.3 and Glioma ERSR ind -9.7%.
For CCOC(=O)c1sc(NC(=O)CSc2nc(C)cc(C)n2)c(C#N)c1C the results were Vif-A3G inh -0.2%, PINK1 modulator 10.9%[38.3 µM], LDHA inh -3.5, pAkt inh inactive, Vif-A3F inh -6.2% and Glioma ERSR ind 1.5%.
C=C(C)Cn1c(-n2nc(C)c(C)c2C)nc2c1c(=O)n(C)c(=O)n2C was read as LDHA inh -7.5.
Cc1ccccc1C(=O)NC(NC(=S)Nc1ccc(S(N)(=O)=O)cc1)C(Cl)(Cl)Cl (stereo not drawn) was read as Vif-A3G inh -4.4%, PINK1 modulator 0.7%, LDHA inh -15.1, pAkt inh inactive, Vif-A3F inh -10.2% and Glioma ERSR ind -5.0%.
For O=[N+]([O-])c1ccc(O)c(/C=N/NC(=S)Nc2ccc(Cl)cc2Cl)c1 the results were Vif-A3G inh -6.1%, PINK1 modulator 39.8µM*, LDHA inh 2.9, pAkt inh inactive, Vif-A3F inh inconclusive and Glioma ERSR ind 0.4%.
Screening O=C(Cc1c[nH]c2ccccc12)NCCc1c[nH]c2ccc(F)cc12 returned LDHA inh 0.8.
Screening Cc1ccc2[nH]c(C)c(CC(=O)N(C)CCC#N)c2c1 returned LDHA inh -3.4.
For O=C(O)c1ccc(NS(=O)(=O)c2ccc(Cl)c(C(=O)Nc3ccccc3)c2)cc1 the results were Vif-A3G inh 1.5%, PINK1 modulator 0.1%, LDHA inh -5.0, pAkt inh inactive, Vif-A3F inh 8.4% and Glioma ERSR ind -4.2%.
CCCCNC(=O)Cc1coc2ccc3ccccc3c12 was read as Vif-A3G inh 0.2%, PINK1 modulator 4.2%, LDHA inh 0.1, pAkt inh -109.7%*, Vif-A3F inh -8.9% and Glioma ERSR ind 1.5%.
For COc1ccccc1-c1cccc([C@@H]2C[C@H]3[C@H](CON3C)CN2C(=O)CCc2ccccc2)c1 the results were Vif-A3G inh -3.3%, PINK1 modulator -0.2%, LDHA inh 4.0, pAkt inh inactive, Vif-A3F inh -5.9% and Glioma ERSR ind -2.4%.
Screening Cc1nn(C)c(C)c1S(=O)(=O)N1CCCC(C(=O)N2CCN(c3ccc(Cl)cc3)CC2)C1 (stereo not drawn) returned Vif-A3G inh 5.5%, PINK1 modulator -0.7%, LDHA inh -4.9, pAkt inh -107.1%*, Vif-A3F inh -5.1% and Glioma ERSR ind -1.5%.
CCC(=O)NC(=S)Nc1cccc(Cl)c1N1CCCC1 was read as Vif-A3G inh 0.7%, PINK1 modulator 7.3%, LDHA inh -6.9, pAkt inh inactive, Vif-A3F inh 10µM* and Glioma ERSR ind -3.6%.
Screening Brc1ccc(-c2nnc3sc(CN4CCC5(CC4)OCCO5)cn23)cc1 returned Vif-A3G inh 0.3%, PINK1 modulator 29.4%[38.3 µM], LDHA inh 10.2, pAkt inh -101.8%*, Vif-A3F inh -1.8% and Glioma ERSR ind -2.5%.
`O=C(Nc1sc2c(c1C(=O)O)CCCCC2)c1cccs1` gave Vif-A3G inh -4.8%, PINK1 modulator -0.6%, LDHA inh -42.4*, pAkt inh inactive, Vif-A3F inh -0.7% and Glioma ERSR ind -1.8%.
Cc1cc2oc3ccc(NCCCN4CCOCC4)cc3c(=O)c2cc1C was read as Vif-A3G inh -1.2%, PINK1 modulator 0.2%, LDHA inh 1.1, pAkt inh inactive, Vif-A3F inh -8.9% and Glioma ERSR ind -0.2%.
Screening CC(C)CCNC(=S)Nc1ccc(Cl)cc1Cl returned LDHA inh -6.3.
Screening C[N+](C)(C)CCC(=O)N1C/C(=C/c2ccccc2)C(=O)/C(=C\c2ccccc2)C1 returned Vif-A3G inh 7.94µM*, PINK1 modulator -5.4%, LDHA inh -8.9, pAkt inh inactive, Vif-A3F inh inconclusive and Glioma ERSR ind -14.0%.
CC1Sc2ccc(C(=O)NOCc3ccccc3)cc2NC1=O (stereo not drawn) was read as LDHA inh 4.0.
For O=C(NCC1OCCc2ccccc21)c1cccc(Br)c1 (stereo not drawn) the results were LDHA inh -42.0*.
COc1ccccc1N1CCN(S(=O)(=O)/C=C/c2ccccc2)CC1 was read as Vif-A3G inh -2.8%, PINK1 modulator -1.6%, LDHA inh -0.7, pAkt inh -125.5%*, Vif-A3F inh -3.5% and Glioma ERSR ind inconclusive.
CCCCn1c(N)c(N(CCC(C)C)C(=O)COC(=O)c2ccc([N+](=O)[O-])s2)c(=O)[nH]c1=O was read as Vif-A3G inh -23.3%, PINK1 modulator inconclusive, LDHA inh 0.3, pAkt inh inactive, Vif-A3F inh inconclusive and Glioma ERSR ind -0.3%.
For O=[N+]([O-])c1cc(O)c2ncccc2c1 the results were Vif-A3G inh 11.2µM*, PINK1 modulator 1.9%, LDHA inh 36.9, pAkt inh inactive, Vif-A3F inh -3.5% and Glioma ERSR ind -0.6%.
`COc1ccc(CCNC(=O)c2[nH]c(C)c(C(C)=O)c2C)cc1OC` gave Vif-A3G inh 3.3%, PINK1 modulator -0.3%, LDHA inh 2.7, pAkt inh inactive, Vif-A3F inh 0.2% and Glioma ERSR ind -0.3%.
For O=C(COC(=O)c1cccnc1Cl)Nc1ccccc1OC(F)F the results were Vif-A3G inh 0.1%, PINK1 modulator 2.5%, LDHA inh -8.6, pAkt inh inactive, Vif-A3F inh 10µM* and Glioma ERSR ind -2.5%.
CN(C)c1ccc(/C=C/c2cccc[n+]2[O-])cc1 was read as Vif-A3G inh -5.0%, PINK1 modulator -0.7%, LDHA inh -2.7, pAkt inh inactive, Vif-A3F inh inconclusive and Glioma ERSR ind -7.0%.
For N#CC(c1ccccc1)c1ccc2c(C(F)(F)F)cc(C(F)(F)F)nc2n1 (stereo not drawn) the results were Vif-A3G inh 9.4%, PINK1 modulator inconclusive, LDHA inh -2.3, pAkt inh inactive, Vif-A3F inh -2.2% and Glioma ERSR ind -10.1%.
Screening Cc1cccc(NC(=O)c2ccc3snnc3c2)c1 returned Vif-A3G inh 0.1%, PINK1 modulator -4.6%, LDHA inh -3.8, Vif-A3F inh -1.7% and Glioma ERSR ind 2.7%.
For Cc1nccn1C(c1ccccc1)c1ccccc1 the results were Vif-A3G inh -2.5%, PINK1 modulator -0.9%, LDHA inh -33.5*, pAkt inh inactive, Vif-A3F inh -14.7% and Glioma ERSR ind -3.0%.
Screening CCOC(=O)c1sc2nc(CN3CCC(C)CC3)[nH]c(=O)c2c1C returned LDHA inh 9.0.
